The supplement of paper PMC3545927
The list shows a part of the results. How many sequences the whole screen found active is unknown.

B1: HC1867 (peptide)
chain: CATTFCSGSWAGNASASA
B2: HC1061 (peptide)
chain: CALTTSQTLLAGNASASA
B3: HC1594 (peptide)
chain: CAIYGACYSIAGNASASA
B4: HC679 (peptide)
chain: CARGLLGCIIAGNASASA
B5: FS-1606 (peptide)
chain: CARLARASRDAGNASASA
B6: FS-205 (peptide)
chain: CAVHSRASRDAGNASASA
B7: HC2381 (peptide)
chain: CAEVPCHNPSAGNASASA
B8: FS-1504 (peptide)
chain: CAYLNRGRRSAGNASASA
B9: FS-1279 (peptide)
chain: CASGYRGRRSAGNASASA
B10: FS-1462 (peptide)
chain: CALPEAGRRSAGNASASA
B11: FS-295 (peptide)
chain: CASLARGRRSAGNASASA
B12: FS-869 (peptide)
chain: CASPARLARRAGNASASA
B13: FS-1015 (peptide)
chain: CAIPRRHTRSAGNASASA
B14: FS-577 (peptide)
chain: CAYYHRHTRSAGNASASA
B15: FS-363 (peptide)
chain: CALVSRVTRSAGNASASA
B16: FS-1414 (peptide)
chain: CASPERHTRSAGNASASA
B17: HC1518 (peptide)
chain: CACYIKARAAAGNASASA
B18: HC761 (peptide)
chain: CALETTMRSPAGNASASA
B19: HC818 (peptide)
chain: CACDECHSTDAGNASASA
B20: HC2097 (peptide)
chain: CAVVCCSMSSAGNASASA
B21: HC893 (peptide)
chain: CASLDPTFTIAGNASASA
B22: FS-1375 (peptide)
chain: CAMDARTDRSAGNASASA
B23: FS-285 (peptide)
chain: CAQLRRTTRSAGNASASA
B24: FS-299 (peptide)
chain: CASPLRQNRSAGNASASA
B25: FS-627 (peptide)
chain: CASPARETRSAGNASASA
B26: HC2169 (peptide)
chain: CAEYVTSTWVAGNASASA
B27: HC1078 (peptide)
chain: CAAGAAIGSVAGNASASA
B28: HC2215 (peptide)
chain: CAEVVTSHWVAGNASASA
B29: HC1564 (peptide)
chain: CADPTTPLARAGNASASA
B30: HC1624 (peptide)
chain: CAVRARLLARAGNASASA
B31: HC1253 (peptide)
chain: CAAAGRRLARAGNASASA

Molecular target: furin, P09958
Sequence (P09958 whole entry): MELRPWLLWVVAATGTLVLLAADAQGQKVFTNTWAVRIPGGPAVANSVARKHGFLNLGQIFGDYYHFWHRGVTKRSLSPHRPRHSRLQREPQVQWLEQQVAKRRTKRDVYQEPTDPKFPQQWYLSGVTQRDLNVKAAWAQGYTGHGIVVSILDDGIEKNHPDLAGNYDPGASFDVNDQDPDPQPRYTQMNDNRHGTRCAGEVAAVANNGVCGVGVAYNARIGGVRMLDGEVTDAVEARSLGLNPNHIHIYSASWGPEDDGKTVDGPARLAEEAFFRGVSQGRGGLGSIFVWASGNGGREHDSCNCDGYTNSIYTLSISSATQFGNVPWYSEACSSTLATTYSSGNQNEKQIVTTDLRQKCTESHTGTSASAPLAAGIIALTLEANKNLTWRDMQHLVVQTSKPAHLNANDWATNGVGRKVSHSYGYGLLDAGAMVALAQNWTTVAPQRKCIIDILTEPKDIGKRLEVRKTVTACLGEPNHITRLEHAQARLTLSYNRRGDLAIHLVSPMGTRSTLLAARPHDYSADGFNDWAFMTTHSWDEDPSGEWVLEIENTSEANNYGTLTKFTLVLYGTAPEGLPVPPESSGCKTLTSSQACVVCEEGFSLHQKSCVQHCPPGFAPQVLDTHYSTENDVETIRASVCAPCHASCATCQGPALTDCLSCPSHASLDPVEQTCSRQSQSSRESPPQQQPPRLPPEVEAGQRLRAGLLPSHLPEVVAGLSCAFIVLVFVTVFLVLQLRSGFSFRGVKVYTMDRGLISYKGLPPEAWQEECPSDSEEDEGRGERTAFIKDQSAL
Assay: furin cleavage Z-score vs untreated control; higher = more cleavage, active = 3.5 or more, inactive = 1 or less, 8 variable residues between constant flanks
Procedure, shortened: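 Magnetic beads held 8-mer peptides by the N-terminus, each fused to a cDNA oligonucleotide, and purified furin was added for 7.5, 15 or 30 min. Released DNA was sequenced after PCR adapter tagging. The cleavage Z-score is the log count relative to furin-free reactions, lowess-adjusted and divided by median absolute deviation.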
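Also: purified furin at 1:10 enzyme:substrate in 50 mM HEPES pH 7.5.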

Row | Sequence | furin cleavage Z-score (7.5 min) | furin cleavage Z-score (15 min) | furin cleavage Z-score (30 min)
1 | B1 | 0.273 (inactive) | 0.134 (inactive) | -0.205 (inactive)
2 | B2 | -1.15 (inactive) | 0.0331 (inactive) | 0.232 (inactive)
3 | B3 | 0.0718 (inactive) | 0.563 (inactive) | -0.201 (inactive)
4 | B4 | -0.71 (inactive) | -0.595 (inactive) | -1.08 (inactive)
5 | B5 | 6.41 (active) | 5.81 (active) | 5.23 (active)
6 | B6 | 6.86 (active) | 6.96 (active) | 4.81 (active)
7 | B7 | -0.125 (inactive) | 0.398 (inactive) | -1.22 (inactive)
8 | B8 | 8.94 (active) | 11.8 (active) | 8.66 (active)
9 | B9 | 10.4 (active) | 9.6 (active) | 8.02 (active)
10 | B10 | -0.222 (inactive) | -0.673 (inactive) | -1.48 (inactive)
11 | B11 | 9.48 (active) | 9.53 (active) | 7.6 (active)
12 | B12 | 0.549 (inactive) | 3.9 (active) | 4.41 (active)
13 | B13 | 4.95 (active) | 4.88 (active) | 4.46 (active)
14 | B14 | 0.662 (inactive) | 0.71 (inactive) | 1.07
15 | B15 | 13 (active) | 12.8 (active) | 10.3 (active)
16 | B16 | 9.58 (active) | 9.61 (active) | 8.51 (active)

Row | Sequence | furin cleavage Z-score (7.5 min) | furin cleavage Z-score (15 min) | furin cleavage Z-score (30 min)
17 | B17 | -1.15 (inactive) | -2.21 (inactive) | -1.87 (inactive)
18 | B18 | -0.168 (inactive) | -1 (inactive) | -1.96 (inactive)
19 | B19 | 0.0668 (inactive) | -0.316 (inactive) | -1.36 (inactive)
20 | B20 | -1.16 (inactive) | -0.774 (inactive) | -1.81 (inactive)
21 | B21 | -1.06 (inactive) | -1.75 (inactive) | -1.02 (inactive)
22 | B22 | 1.8 | -1.12 (inactive) | 0.78 (inactive)
23 | B23 | 7.33 (active) | 6.26 (active) | 6.25 (active)
24 | B24 | 0.752 (inactive) | 0.557 (inactive) | 0.444 (inactive)
25 | B25 | 5.25 (active) | 8.43 (active) | 6.33 (active)
26 | B26 | 0.357 (inactive) | 0.186 (inactive) | -1.53 (inactive)
27 | B27 | -1.21 (inactive) | 0.457 (inactive) | -0.822 (inactive)
28 | B28 | -1.58 (inactive) | -0.204 (inactive) | 0.171 (inactive)
29 | B29 | -0.242 (inactive) | -3 (inactive) | -1.34 (inactive)
30 | B30 | -2.8 (inactive) | -0.431 (inactive) | -0.318 (inactive)
31 | B31 | 4.08 (active) | 4.81 (active) | 4.86 (active)
